# Source: PubChem BioAssay (Tox21)
# Records with an inconclusive call do not appear. Values without a mark were called inactive. The call rests on the fitted dose curve.
# Assay: qHTS assay to identify small molecule agonists of the NFkB signaling pathway - cell viability counter screen (AID 1159515); further: nearly all actives have a fitted effect of over 55% in size
# Settings: NFkB-bla ME-180 viability, CellTiter-Glo luminescence, 5 h; series mostly up to 61 µM; activity, negative = cytotoxic: at the top concentration
# Source text: National Center for Advancing Translational Sciences [NCATS]
# NIH Chemical Genomics Center [NCGC]
# U.S. Environmental Protection Agency [EPA]
# National Institutes of Environmental Health Sciences [NIEHS]
# National Toxicology Program [NTP]
# U.S. Food and Drug Administration [FDA]
# Transcription factors and their stimulated target gene expression play pivotal roles across many cellular processes including responses to environmental stimuli. Proper regulation of associated pathways is critical to maintain cell health and function. Constitutive activation of transcription factor pathways has been implicated in tumors as it may block cellular functions such as apoptosis and lead to invasion and metastasis. One important transcription factor that stimulates gene expression in response to cytokines, UV radiation, and other stimuli is nuclear factor-kappa B (NFkB). To measure activation of the NFkB pathway, the CellSensor NFkB-bla ME-180 cell line (Life Technologies, Carlsbad, CA) that stably expresses beta-lactamase reporter gene under the regulation of a NF-kB response element was used. This assay allows measurement of the NFkB pathway activity induced by compounds in a ME-180 cell line. This system quantitates NF-kB activity using a FRET-based assay system where beta-lactamase expression disrupts FRET, allowing for fluorescent measurement of activity. This cell line has been used to screen the Tox21 10K compound library and to identify compounds that induce the NFkB pathway activity. The cytotoxicity of the Tox21 compound library against the NFkB-bla ME-180 cell line was tested in parallel by measuring cell viability using the CellTiter-Glo assay in the same wells.
# Tox21 Assay Protocol Summary:
# NFkB-bla ME-180 cells were dispensed at 2,000 cells/6 uL of assay medium per well into black wall/clear-bottom 1536-well plates using a Multidrop Combi (ThermoFisher Scientific, Waltham, MA) dispenser. After the assay plates were incubated at 37 C and 5% CO2 for an overnight, 23 nL of compounds dissolved in DMSO, positive controls or DMSO only was transferred to the assay plate by a Pintool station (Kalypsys, San Diego, CA). The assay plates were incubated at 37 C and 5% CO2 for 5 hr. One uL of LiveBLAzer B/G FRET substrate (Life Technologies) was added using a Flying Reagent Dispenser (Aurora Discovery, San Diego, CA) and the plates were incubated at room temperature for 1.5 hr. Fluorescence intensity (405 nm excitation, 460 nm and 530 nm emissions) was measured using an Envision plate reader (PerkinElmer, Shelton, CT). For cytotoxicity, 3 ul/well of CellTiter-Glo reagent was added into the assay plates using an FRD. After 30 min incubation at room temperature, the luminescence intensity was measured using a ViewLux plate reader (PerkinElmer).
# On the % scale 0 is the no-effect control and ±100 the full control effect.
row,SMILES,"activity, negative = cytotoxic"
1,CSc1nc(N=[N+]=[N-])nc(NC(C)C)n1,-3.56%
2,O=C1CN2CCOC2(c2ccccc2Cl)c2cc(Cl)ccc2N1 (stereo not given),0.118%
3,COc1ccc(C(=O)N2CCCC2=O)cc1,-2.27%
4,CCN(Cc1ccc(Cl)nc1)/C(=C/[N+](=O)[O-])NC,-0.237%
5,CC(C1CC1)C(O)(Cn1cncn1)c1ccc(Cl)cc1 (stereo not given),1.01%
6,CCS(=O)(=O)CCSP(=O)(OC)OC,8.12%
7,CC(N)=S,5.47%
8,Fc1cc(Br)ccc1CBr,9.29%
9,Cc1ccccc1CO[C@@H]1C[C@@]2(C(C)C)CC[C@]1(C)O2,-8.61%
10,CC(C)CC#N,5.8% [at 78.8 µM]
11,Clc1ccccc1N1CCNCC1,6.63%
12,Cc1cc(C)c(C(=O)P(=O)(C(=O)c2c(C)cc(C)cc2C)c2ccccc2)c(C)c1,-1.21%
13,CCC(Cl)[N+](=O)[O-] (stereo not given),6.57% [at 78.8 µM]
14,COc1cc(OC)nc(NC(=O)NS(=O)(=O)c2ncccc2OCC(F)(F)F)n1,6.7%
15,c1cc2c(c(N3CCNCC3)c1)OCCO2,8.19%
16,CC1=NNC(=O)N(/N=C/c2cccnc2)C1,4.18%
17,CCOP(=O)(OCC)OP(=O)(OCC)OCC,-4.96%
18,C[N+](=O)[O-],16.4%
19,[O]=[Cd],-11.6%
20,CN/C(=N\[N+](=O)[O-])NCC1CCOC1 (stereo not given),0.506%

row,SMILES,"activity, negative = cytotoxic"
1,CSc1ccc(C(=O)C(C)(C)N2CCOCC2)cc1,-5.21%
2,C(CCOCC1CO1)COCC1CO1 (stereo not given),2.59%
3,Nc1c(Br)cc([N+](=O)[O-])cc1[N+](=O)[O-],-4.52% [at 78.8 µM]
4,CC(=O)C(Cl)Cl,-2.57% [at 78.8 µM]
5,O=CNC(N1CCN(C(NC=O)C(Cl)(Cl)Cl)CC1)C(Cl)(Cl)Cl (stereo not given),5.84%
6,CNC(=O)N(C)c1nc2ccccc2s1,0.102%
7,COC(=O)C(C)Oc1ccc(Oc2ccc(Cl)cc2Cl)cc1 (stereo not given),-0.796%
8,CC1(C(=O)Nc2ccc(O)c(Cl)c2Cl)CCCCC1,-1.86%
9,CC1=C(C(=O)O)N2C(=O)[C@@H](N)[C@H]2SC1,5.28% [at 28.5 µM]
10,N#CCNCC#N,8.23%
11,CCC(C)(C)c1cc(-n2nc3ccccc3n2)c(O)c(C(C)(C)CC)c1,0.512% [at 78.8 µM]
12,CC(C(O)c1ccccc1)N(C)C/C=C/c1ccccc1 (stereo not given),-5.41%
13,O=C1CN=C(c2ccccc2)c2cc([N+](=O)[O-])ccc2N1,-5.17%
14,O=C(Oc1ccc(Br)cc1)N1CCN2CCC1CC2,0.716%
15,CC1=C(C(=O)Nc2ccccc2)S(=O)(=O)CCO1,25.1%
16,Nc1n[nH]c(N)n1,3.14% [at 78.8 µM]
17,Cc1cccc(C#N)c1,15.6%
18,Clc1cccc(N2CCNCC2)c1,-28.4%
19,CCC(=O)c1ccccc1,-1.03%
20,O=[N+]([O-])c1ccc(CBr)cc1,-0.796% [at 78.8 µM]
